Results from PubChem BioAssay AID1159580 (chemical genetic matrix, 2015).
Where “and” joins values, the source holds several entries; their conditions need not be identical. Identical values can stand only once. Among all 5,500 compounds or so, about 2,000 (36%) were called active. Another 18% or so got no clear call; they are omitted. No stated cut-off is given here; in the data, active means normalized growth mostly below about 0.91 (no sharp cut-off); inconclusive means no clear call, values can overlap the other calls; inactive means mostly above about 0.92. This is one part of the list.

Experiment: chemical genetic growth profiling, strain panel (AID 1159580);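 further: tested at 20 µM; growth read once vehicle control cultures reached saturation at 30 °C; 1 = growth at the plate median or of vehicle wells; lower values mean less growth of the strain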
Settings: S. cerevisiae deletion strains, growth OD

Measured: normalized growth

NCCSSCCN
inactive: locus YAL013W, strain DEP1, hits give low values 1.01 | locus YAL021C, strain ccr4, hits give low values 0.998 | locus YAL026C, strain drs2, hits give low values 0.999 | locus YAL030W, strain snc1, hits give low values 0.994 | locus YAL040C, strain CLN3, hits give low values 1.02 | locus YBL061C, strain skt5, hits give low values 0.997 | locus YBR009C, strain hhf1, hits give low values 0.992 | locus YBR021W, strain FUR4, hits give low values 1.01 | locus YBR023C, strain chs3, hits give low values 0.991 | locus YBR171W, strain sec66, hits give low values 0.988 | locus YBR229C, strain ROT2, hits give low values 1 | locus YBR231C, strain swc5, hits give low values 0.994 | locus YBR279W, strain paf1, hits give low values 0.996 | locus YCL011C, strain gbp2, hits give low values 1 | locus YCL016C, strain dcc1, hits give low values 1 | locus YCL029C, strain bik1, hits give low values 1.03 | locus YCL061C, strain MRC1 (second series), hits give low values 1 | locus YCL069W, strain vba3, hits give low values 0.997 | locus YCR088W, strain abp1, hits give low values 0.991 | locus YDL005C, strain med2, hits give low values 0.988 | locus YDL035C, strain GPR1, hits give low values 1.01 | locus YDL040C, strain nat1, hits give low values 0.996 | locus YDL074C, strain BRE1, hits give low values 1.03 | locus YDL101C, strain DUN1, hits give low values 1.03 | locus YDL134C, strain PPH21, hits give low values 1.01 | locus YDL185W, strain tfp1, hits give low values 1 | locus YDL192W, strain arf1, hits give low values 1 | locus YDR001C, strain nth1, hits give low values 0.992 | locus YDR069C, strain doa4, hits give low values 0.983 | locus YDR101C, strain arx1, hits give low values 1.01 | locus YDR137W, strain rgp1, hits give low values 1.03 | locus YDR150W, strain NUM1, hits give low values 1.01 | locus YDR159W, strain sac3, hits give low values 1.01 | locus YDR162C, strain NBP2, hits give low values 1.01 | locus YDR195W, strain ref2 0.975 | locus YDR297W, strain sur2, hits give low values 1 | locus YDR318W, strain mcm21, hits give low values 1.01 | locus YDR334W, strain swr1, hits give low values 0.996 | locus YDR335W, strain msn5, hits give low values 0.991 | locus YDR388W, hits give low values 1.01 | locus YDR392W, strain spt3, hits give low values 1.01 | locus YDR502C, strain sam2, hits give low values 0.996 | locus YEL003W, strain gim4, hits give low values 0.994 | locus YEL037C, strain rad23, hits give low values 1 | locus YEL061C, strain CIN8 (second series), hits give low values 0.989 | locus YEL061C, strain CIN8, hits give low values 1 | locus YER002W, strain NOP16, hits give low values 1.02 | locus YER015W, strain faa2, hits give low values 1 | locus YER016W, strain bim1, hits give low values 0.992 | locus YER110C, hits give low values 1.01 | locus YER111C, strain swi4, hits give low values 0.989 | locus YER155C, strain BEM2 (second series), hits give low values 0.952 | locus YER155C, strain BEM2, hits give low values 1.01 | locus YER167W, strain BCK2, hits give low values 0.997 | locus YFR010W, strain ubp6, hits give low values 0.994 | locus YGL078C, strain dbp3, hits give low values 1 | locus YGL086W, strain mad1, hits give low values 0.985 | locus YGL167C, strain pmr1, hits give low values 0.993 | locus YGL173C, strain kem1, hits give low values 0.99 | locus YGL227W, strain vid30, hits give low values 0.99 | locus YGL240W, strain doc1, hits give low values 0.978 | locus YGL248W, strain PDE1, hits give low values 1 | locus YGL253W, strain hxk2, hits give low values 0.995 | locus YGR078C, strain PAC10, hits give low values 1.02 and 1 | locus YGR135W, strain pre9, hits give low values 0.997 | locus YGR229C, strain SMI1, hits give low values 0.982 | locus YGR252W, strain gcn5, hits give low values 0.918 | locus YHR013C, strain ard1, hits give low values 0.996 | locus YHR027C, strain rpn1, hits give low values 0.997 | locus YHR030C, strain SLT2, hits give low values 1 and 1.05 | locus YHR079C, strain IRE1 (second series), hits give low values 1.02 | locus YHR079C, strain IRE1, hits give low values 1.05 | locus YHR094C, strain hxt1, hits give low values 1.01 | locus YHR129C, strain ARP1, hits give low values 1.02 | locus YHR142W, strain chs7, hits give low values 1.01 | locus YHR200W, strain rpn10, hits give low values 1.01 | locus YIL066C, strain RNR3, hits give low values 1.02 | locus YIL073C, strain SPO22, hits give low values 1.02 | locus YIL125W, strain kgd1, hits give low values 0.996 | locus YIR030C, strain dcg1, hits give low values 1.01 | locus YJL092W, strain hpr5, hits give low values 1 | locus YJL095W, strain BCK1 (second series), hits give low values 0.989 | locus YJL095W, strain BCK1, hits give low values 1.04 and 1.06 | locus YJL115W, strain asf1, hits give low values 0.988 | locus YJL129C, strain trk1, hits give low values 0.986 | locus YJL134W, strain LCB3, hits give low values 1 | locus YJL154C, strain vps35, hits give low values 0.993 | locus YJL164C, strain tpk1, hits give low values 1.01 | locus YJL166W, strain qcr8, hits give low values 0.989 | locus YJL168C, strain set2, hits give low values 1.01 | locus YJL187C, strain SWE1 (second series), hits give low values 1.03 | locus YJL187C, strain SWE1, hits give low values 0.993 | locus YJR043C, strain POL32, hits give low values 1.03 | locus YJR066W, strain TOR1, hits give low values 0.918 | locus YJR075W, strain HOC1, hits give low values 1.01
